In PubChem BioAssay (NCI):
About 79,000 compounds went through this panel and 15% of them were active in at least one assay; those are over-represented in the sample as a whole. The source made the active and inactive calls. Rule as the data show it: active = growth inhibition above about 70%; inactive = the rest.

What was measured:
[1] = NCI Yeast Anticancer Drug Screen. Data for the rad52 strain (AID 147);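 also: 0% = growth of vehicle-treated control cultures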; conditions: S. cerevisiae rad52 mutant growth inhibition, hits give high values
Procedure, shortened: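 Here a repair-compromised yeast strain receives each compound; its growth is then quantified and normalised to vehicle-only controls.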

[2] = NCI Yeast Anticancer Drug Screen. Data for the wt1 strain (AID 149);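 also: 0% = growth of vehicle-treated wt1 cultures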; conditions: S. cerevisiae wt1 strain (SPY 50644) growth inhibition, hits give high values
Procedure, shortened: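 Using yeast strain wt1, compound-induced growth inhibition was determined against vehicle-treated cultures.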

[3] = NCI Yeast Anticancer Drug Screen. Data for the mgt1 strain (AID 153); conditions: S. cerevisiae mgt1 mutant growth inhibition, hits give high values
Procedure, shortened: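 Measured: inhibition of mgt1 yeast growth by compound, normalized to vehicle-treated cultures.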

[4] = NCI Yeast Anticancer Drug Screen. Data for the rad50 strain (AID 155);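 also: 0% = growth of vehicle-only cultures of the same strain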; conditions: S. cerevisiae rad50 strain growth inhibition, hits give high values
Procedure, shortened: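 Relative growth inhibition (compound vs vehicle) was measured in yeast with a defined repair-gene alteration.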

[5] = NCI Yeast Anticancer Drug Screen. Data for the mec2-1 strain (AID 157); conditions: S. cerevisiae mec2-1 strain, hits give high values
Procedure, shortened: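 Using mec2-1 yeast: add compound, measure growth, express inhibition versus vehicle-treated cultures.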

[6] = NCI Yeast Anticancer Drug Screen. Data for the rad14 strain (AID 159);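 also: 0% = growth of vehicle-treated control cultures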; conditions: S. cerevisiae rad14 strain growth inhibition, hits give high values
Procedure, shortened: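 Screen for anticancer potential: a yeast strain altered in DNA damage repair is grown with compound, and reduced growth is quantified against vehicle controls.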

[7] = NCI Yeast Anticancer Drug Screen. Data for the sgs1 mgt1 strain (AID 161);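 also: 0% = growth of cultures given vehicle only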; conditions: S. cerevisiae sgs1 mgt1 strain, hits give high values
Procedure, shortened: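 This yeast growth screen uses a strain with defined DNA-repair lesions; compound-treated growth is compared with vehicle-treated growth.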

[8] = NCI Yeast Anticancer Drug Screen. Data for the CLN2oe strain (AID 163);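 also: 0% = growth of vehicle-only control cultures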; conditions: S. cerevisiae CLN2oe strain, hits give high values
Procedure, shortened: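 Whole-cell yeast growth assay. A strain engineered for altered cell-cycle control received compound, and inhibition relative to vehicle-treated cultures was recorded.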

[9] = NCI Yeast Anticancer Drug Screen. Data for the cln2 rad14 strain (AID 165);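 also: 0% = growth equal to vehicle treated cultures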; conditions: S. cerevisiae cln2 rad14 strain, hits give high values
Procedure, shortened: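 Yeast strain cln2 rad14, bearing defects in cell cycle control and DNA repair, serves as the test system; values reflect growth inhibition compared with vehicle.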

[10] = NCI Yeast Anticancer Drug Screen. Data for the bub3 strain (AID 167); conditions: S. cerevisiae bub3 mutant strain, hits give high values
Procedure, shortened: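 Screening used yeast with an engineered genetic alteration affecting cell cycle control. Compound-exposed cultures were compared with vehicle cultures, and reduced growth was taken as inhibition.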

[11] = NCI Yeast Anticancer Drug Screen. Data for the wt2 strain (AID 169);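 also: 0% = growth of vehicle-treated yeast cultures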; conditions: S. cerevisiae wt2 strain growth inhibition, hits give high values
Procedure, shortened: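 Treated yeast vs. vehicle-treated yeast: growth inhibition determined.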

[12] = NCI Yeast Anticancer Drug Screen. Data for the mlh1 strain (AID 171);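 also: 0% = growth of vehicle-treated control cultures of the same strain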; conditions: S. cerevisiae mlh1 strain growth inhibition, hits give high values
Procedure, shortened: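 A yeast strain with a defined genetic lesion serves as the test organism. Cultures receive compound or vehicle, and growth is measured.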

[13] = NCI Yeast Anticancer Drug Screen. Data for the sgs1 strain (AID 173);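 also: 0% = growth of vehicle-only control cultures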; conditions: S. cerevisiae sgs1 mutant, hits give high values
Procedure, shortened: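 A genetically defined yeast mutant is incubated with the test compound, and its growth is compared to that of the same strain given vehicle.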

[14] = NCI Yeast Anticancer Drug Screen. Data for the mlh1 rad18 strain (AID 175); conditions: S. cerevisiae mlh1 rad18 strain growth inhibition, hits give high values
Procedure, shortened: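 Steps: expose repair-defective yeast to compound; measure growth; express inhibition against vehicle-treated controls.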

[15] = NCI Yeast Anticancer Drug Screen. Data for the rad50EPP+ strain (AID 151);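 also: 0% = growth of vehicle-treated control cultures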; conditions: S. cerevisiae rad50 mutant strain, hits give high values
Procedure, shortened: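 Read-out is yeast growth inhibition relative to vehicle; cells used were the rad50EPP+ strain.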

[16] = NCI Yeast Anticancer Drug Screen. Data for the rad18 strain (AID 177); conditions: S. cerevisiae rad18 mutant growth inhibition, hits give high values
Procedure, shortened: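 Measured value is growth inhibition of a yeast strain bearing a DNA repair alteration, referenced to vehicle-treated cells.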

[17] = at 5.0 µM (retest, dose inferred, filed as 0.5)
[18] = at 50.0 µM (retest, dose inferred, filed as 5.0)

Measured: growth inhibition

CCN(CC)CCNc1ccc2nc(C)n3c4ccc(O)cc4c(=O)c1c23
active: [1]; at 3.7 µM 74% | [1]; at 11.0 µM 89% | [1]; at 33.0 µM 91% | [1]; at 100.0 µM 93% | [4]; at 3.7 µM 73% | [4]; [17] 91% | [4]; at 11.0 µM 84% | [4]; at 33.0 µM 91% | [4]; [18] 91% | [4]; at 100.0 µM 92% | [14]; at 50.0 µM 78.4%
inactive: [1]; at 1.2 µM 40% | [2]; at 1.2 µM -2% | [2]; at 3.7 µM -4% | [2]; at 11.0 µM -2% | [2]; at 33.0 µM 0% | [2]; at 100.0 µM 2% | [3]; at 1.2 µM 3% | [3]; at 3.7 µM 0% | [3]; at 11.0 µM 3% | [3]; at 33.0 µM 1% | [3]; at 100.0 µM 2% | [4]; at 1.2 µM 42% | [4]; at 50.0 µM -0.45% | [5]; at 1.2 µM -1% | [5]; at 3.7 µM 10% | [5]; [17] 15% | [5]; at 11.0 µM 3% | [5]; at 33.0 µM 14% | [5]; [18] 15% | [5]; at 50.0 µM 26.9% | [5]; at 100.0 µM 28% | [6]; at 1.2 µM -1% | [6]; at 3.7 µM 2% | [6]; at 11.0 µM 3% | [6]; at 33.0 µM 8% | [6]; at 100.0 µM 13% | [7]; [17] 18% | [7]; [18] 18% | [7]; at 50.0 µM 0.15% | [8]; at 1.2 µM -1% | [8]; at 3.7 µM 2% | [8]; at 11.0 µM -1% | [8]; at 33.0 µM 3% | [8]; at 100.0 µM -2% | [9]; [17] 28% | [9]; [18] 28% | [9]; at 50.0 µM 18.6% | [10]; at 1.2 µM -3% | [10]; at 3.7 µM -19% | [10]; [17] 39% | [10]; at 11.0 µM -1% | [10]; at 33.0 µM -5% | [10]; [18] 39% | [10]; at 50.0 µM -3.85% | [10]; at 100.0 µM 3% | [11]; at 1.2 µM 0% | [11]; at 3.7 µM 1% | [11]; at 11.0 µM 0% | [11]; at 33.0 µM 1% | [11]; at 100.0 µM 5% | [12]; at 1.2 µM 2% | [12]; at 3.7 µM 3% | [12]; at 11.0 µM -6% | [12]; at 33.0 µM 2% | [12]; at 100.0 µM 22% | [13]; at 1.2 µM 0% | [13]; at 3.7 µM -1% | [13]; at 11.0 µM 1% | [13]; at 33.0 µM 4% | [13]; at 100.0 µM 5% | [14]; [17] 6% | [14]; [18] 6%

O=C(C#Cc1ccccc1)Nc1ccccc1
active: [1]; at 100.0 µM 97% | [2]; at 100.0 µM 95% | [15]; at 33.0 µM 70% | [15]; at 100.0 µM 92% | [4]; at 100.0 µM 97% | [5]; at 100.0 µM 80% | [6]; at 100.0 µM 97% | [8]; at 100.0 µM 94% | [10]; at 100.0 µM 97% | [11]; at 33.0 µM 90% | [11]; at 100.0 µM 99% | [13]; at 33.0 µM 88% | [13]; at 100.0 µM 99% | [16]; at 100.0 µM 94%
inactive: [1]; at 1.2 µM -14% | [1]; at 3.7 µM -11% | [1]; at 11.0 µM -7% | [1]; at 33.0 µM 23% | [2]; at 1.2 µM -1% | [2]; at 3.7 µM -10% | [2]; at 11.0 µM -6% | [2]; at 33.0 µM 6% | [15]; at 1.2 µM -4% | [15]; at 3.7 µM 4% | [15]; at 11.0 µM 37% | [4]; at 1.2 µM -20% | [4]; at 3.7 µM -25% | [4]; [17] -147% | [4]; at 11.0 µM -17% | [4]; at 33.0 µM 52% | [4]; [18] 20% | [4]; at 50.0 µM 45.8% | [5]; at 1.2 µM -9% | [5]; at 3.7 µM -7% | [5]; [17] -48% | [5]; at 11.0 µM -8% | [5]; at 33.0 µM -2% | [5]; [18] -29% | [5]; at 50.0 µM 33.6% | [6]; at 1.2 µM -3% | [6]; at 3.7 µM -9% | [6]; at 11.0 µM 4% | [6]; at 33.0 µM 67% | [7]; [17] -57% | [7]; [18] 67% | [7]; at 50.0 µM 64.7% | [8]; at 1.2 µM -10% | [8]; at 3.7 µM -13% | [8]; at 11.0 µM -14% | [8]; at 33.0 µM -5% | [9]; [17] -64% | [9]; [18] -42% | [9]; at 50.0 µM -13.2% | [10]; at 1.2 µM -10% | [10]; at 3.7 µM -7% | [10]; [17] -74% | [10]; at 11.0 µM -7% | [10]; at 33.0 µM 24% | [10]; [18] -6% | [10]; at 50.0 µM 15.4% | [11]; at 1.2 µM -9% | [11]; at 3.7 µM -4% | [11]; at 11.0 µM 19% | [13]; at 1.2 µM -9% | [13]; at 3.7 µM -3% | [13]; at 11.0 µM 33% | [14]; [17] -149% | [14]; [18] -10% | [14]; at 50.0 µM 38.9% | [16]; at 1.2 µM -9% | [16]; at 3.7 µM -12% | [16]; at 11.0 µM -9% | [16]; at 33.0 µM 8%

CC1CCC(C2=CSC3CCCCC3N2)CC1 (centres undefined)
inactive: [1]; at 1.2 µM 21% | [1]; at 3.7 µM 21% | [1]; at 11.0 µM 21% | [1]; at 33.0 µM 37% | [2]; at 1.2 µM 14% | [2]; at 3.7 µM -2% | [2]; at 11.0 µM 3% | [2]; at 33.0 µM 31% | [2]; at 100.0 µM 65% | [15]; at 1.2 µM 1% | [15]; at 3.7 µM -14% | [15]; at 11.0 µM -8% | [15]; at 33.0 µM 14% | [4]; at 1.2 µM 16% | [4]; at 3.7 µM 23% | [4]; [17] 17% | [4]; at 11.0 µM 20% | [4]; at 33.0 µM 37% | [4]; [18] 13% | [4]; at 50.0 µM 43% | [5]; at 1.2 µM -36% | [5]; at 3.7 µM 5% | [5]; [17] -6% | [5]; at 11.0 µM 3% | [5]; at 33.0 µM 14% | [5]; at 50.0 µM 56.5% | [7]; [17] -4% | [7]; [18] 28% | [7]; at 50.0 µM 51.1% | [8]; at 1.2 µM -3% | [8]; at 3.7 µM 13% | [8]; at 11.0 µM 0% | [8]; at 33.0 µM 22% | [8]; at 100.0 µM 45% | [9]; [17] 32% | [9]; [18] 42% | [9]; at 50.0 µM 11.6% | [10]; at 1.2 µM 5% | [10]; at 3.7 µM -4% | [10]; [17] 42% | [10]; at 11.0 µM 5% | [10]; at 33.0 µM 29% | [10]; at 50.0 µM 66% | [11]; at 1.2 µM -8% | [11]; at 3.7 µM -3% | [11]; at 11.0 µM -4% | [11]; at 33.0 µM 19% | [12]; at 1.2 µM 6% | [12]; at 3.7 µM 4% | [12]; at 11.0 µM 11% | [12]; at 33.0 µM 28% | [14]; [17] 7% | [14]; at 50.0 µM 38.8% | [16]; at 1.2 µM -5% | [16]; at 3.7 µM -6% | [16]; at 11.0 µM -6% | [16]; at 33.0 µM 3% | [16]; at 100.0 µM 45%
active: [1]; at 100.0 µM 78% | [15]; at 100.0 µM 71% | [4]; at 100.0 µM 74% | [5]; [18] 71% | [5]; at 100.0 µM 80% | [10]; [18] 84% | [10]; at 100.0 µM 73% | [11]; at 100.0 µM 74% | [12]; at 100.0 µM 74% | [14]; [18] 85%
